Measured values as given in the supplement of paper PMC6555819.

Key:
Test in all cases: PBM binding z-score (relative to random genomic background probes); higher = stronger binding; sequences stand for … in GC…GCGATTGACAGCGTAGAATGAAGG
[1] = system: FXR:RXRa (NR concentration 270 nM, RXRa partner concentration 90 nM)
Outline: (§1)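 Random background probes are the reference for binding z-scores. These scores derive from regression-normalized fluorescence on custom Agilent 4×180K protein-binding microarrays incubated 1 h with ligand-free nuclear receptor dimers. Binding was detected with antibodies against each partner (one per run).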

[2] = system: LXRa:RXRa (NR concentration 270 nM, RXRa partner concentration 90 nM)
Outline: as §1

[3] = system: LXRa homodimer (NR concentration 270 nM)
Outline: as §1

[4] = system: LXRb:RXRa (NR concentration 270 nM, RXRa partner concentration 90 nM)
Outline: as §1

[5] = system: LXRb homodimer (NR concentration 270 nM)
Outline: as §1

[6] = system: PPARa:RXRa (NR concentration 270 nM, RXRa partner concentration 90 nM)
Outline: as §1

[7] = system: PPARg:RXRa (NR concentration 180 nM, RXRa partner concentration 90 nM)
Outline: as §1

[8] = system: PPARg:RXRa 270nM:90nM, anti-RXR (NR concentration 270 nM, RXRa partner concentration 90 nM)
Outline: as §1

[9] = system: PPARg:RXRa 30nM:10nM, anti-RXR (NR concentration 30 nM, RXRa partner concentration 10 nM)
Outline: as §1

[10] = system: PPARg:RXRa 90nM:30nM, anti-RXR (NR concentration 90 nM, RXRa partner concentration 30 nM)
Outline: as §1

Row | Sequence | PBM binding z-score [1] | PBM binding z-score [2] | PBM binding z-score [3] | PBM binding z-score [4] | PBM binding z-score [5] | PBM binding z-score [6] | PBM binding z-score [7] | PBM binding z-score [8] | PBM binding z-score [9] | PBM binding z-score [10]
1 | CGAACTAGGTCATTGACAGGACAGTGACTAGTAA | 4.31 | 2.96 | 0.385 | 1.79 | 0.0478 | 4.71 | 7.47 | 6.11 | 3.43 | 5.59
2 | CCTGCTAGGTCATGGTCAGCCAATCTACAGTATG | 3.64 | 2.66 | -0.0941 | 1.68 | -0.0584 | 3.49 | 2.75 | 2.89 | 0.768 | 1.98
3 | TCTTGTAGATCAACAGGTTAAGAAAGCTGGCCAA | 0.41 | 0.634 | -0.164 | 0.757 | -0.124 | 1.33 | 0.000535 | 1.83 | 2.88 | 2.37
4 | GTACAAAGGTGAATAGGTCGTTGATGAGTAGGCG | 2.27 | 2.19 | 0.326 | 1.78 | -0.0357 | 4.09 | 4.55 | 4.78 | 2.17 | 4.03
5 | GCTGCTAGGTCAGGTCGGTCAGCTAACGGGTACG | 1.34 | 1.02 | 0.025 | 0.546 | -0.437 | 1.77 | 0.669 | 1.4 | -0.193 | 0.397
6 | CCTCGGAGGACAACAGGAGCTCAGAGCTGCCAGA | -0.156 | -0.474 | -0.523 | -0.921 | -0.933 | -0.767 | -0.107 | -1 | -0.714 | -0.999
7 | GCAGACAGGTGAAACGGAGGTAACTCAGGGTGGC | -0.223 | 0.247 | -0.497 | -0.0336 | -0.922 | 0.977 | 0.646 | 0.393 | -0.282 | 0.0488
8 | AATACAGGGTCAGTAGGCCAGAGTAGGTACGAAT | 3.97 | 3.63 | 0.625 | 2.61 | 0.737 | 4.47 | 5.91 | 5.01 | 1.93 | 3.86
9 | ATCTCTAGGCAAGACTCAGTTCAGTGAAGAACGC | -0.14 | 0.0146 | -0.0156 | -0.438 | -0.221 | -0.499 | 0.011 | -0.156 | -0.193 | -0.262
10 | GCAGACAGGTGAAACGCAGGTACCTCAGGGTGGC | -0.505 | -0.351 | -1.08 | -0.737 | -1.1 | 0.616 | 0.419 | -0.439 | -0.666 | -0.889
11 | CCTTACGGGTGACGAGGTTATAGCACGACGAGCG | 0.791 | 0.766 | -0.00764 | 0.572 | -0.569 | 2.24 | 1.89 | 1.82 | -0.0114 | 1.22
12 | TGAATGAGGTTAAAAGATCAGGGAACGTTGCAAA | 2.41 | 2.05 | -0.107 | 1.55 | -0.114 | 3.8 | 2.57 | 3.45 | 1.49 | 2.53
13 | CCTTACGGGTCACGAGGGTATAGCACGACGAGCG | 6.44 | 4.54 | -0.0656 | 3.48 | -0.518 | 5.73 | 6.45 | 6.17 | 2.67 | 5.26
14 | TTACCAAGCTGAAAGGTCGTTGATGCACGCCTTG | 0.616 | 0.94 | -0.316 | 1.04 | -1.11 | 2.08 | 1.29 | 3.29 | 1.06 | 2.53
15 | CCTACTGGGCCTAAAAGGTCATTGATGCCGATAA | 4.02 | 4.65 | 4.1 | 4.61 | 0.491 | 4.78 | 1.7 | 3.24 | 0.898 | 2.38
16 | TCTTGTAGATCAATAGAGGTTAAGAGAGTGCGCT | 1.02 | 3.23 | 0.39 | 1.56 | -0.263 | 1.97 | 0.0918 | 1.53 | 2.37 | 2.22
17 | ACTCGGAGGACAACGGTCAGAGCTACGCCAGTGA | 0.0223 | -0.221 | -0.37 | -0.773 | -0.828 | -0.354 | 0.852 | 0.638 | -0.439 | 0.354
18 | CGTCAAAGTCCAACTAAGGTAACGTAAAGCACGC | 0.904 | 0.0247 | 0.14 | -0.00355 | 0.104 | 0.088 | 0.536 | -0.0783 | -0.0174 | 0.18
19 | TCATATACGTAAAGGTGAAAGTCGAACGATATGA | 0.717 | 1.21 | -0.0647 | 1.44 | 0.339 | 2.63 | 1.64 | 2.52 | 3.86 | 3.15
20 | GGTCGGAGGACAAGGTCAGAGCTTTGTCCGTAGA | 2.18 | 1.7 | -0.109 | 1.42 | -0.689 | 2.43 | 0.581 | 1.58 | -0.506 | 0.714
21 | CGAACGAAGGCATGAGTTGATAGCAAATGCCGAT | -0.766 | -0.753 | -0.489 | -0.751 | -1.09 | -0.568 | 0.575 | -0.579 | -0.739 | -0.741
22 | ATATGTAGGTTACATCCGGCTCATTCAGGCTATG | 0.486 | 2.28 | 0.223 | 1.13 | 0.756 | 3.04 | 4.81 | 3.99 | 1.57 | 3.14
23 | GTTATTAGTTGAAAGGGCAACCGAATGATTCTCG | 1.4 | 1.73 | 1.19 | 1.56 | 1.28 | 3.14 | 3.9 | 5.52 | 3.84 | 5.47
24 | CGAACTAGGTCATTGACAGGAAAGTGAATAGTAA | 4.94 | 2.6 | 0.115 | 2.01 | -0.078 | 4.67 | 7.36 | 6.32 | 3.65 | 5.55
